Assay results as given in PubChem BioAssay AID1159580 (chemical genetic matrix, 2015).
In all, about 5,500 compounds went through this assay and about 2,000 (36%) were called active. Not shown: some 18% with an inconclusive outcome. No stated cut-off is given here; in the data, active means normalized growth mostly below about 0.91 (no sharp cut-off); inconclusive means no clear call, values can overlap the other calls; inactive means mostly above about 0.92. The list shows a part of the results.

Assay: chemical genetic growth profiling, strain panel (AID 1159580);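 further: tested at 20 µM; growth read once vehicle control cultures reached saturation at 30 °C; 1 = growth at the plate median or of vehicle wells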
Conditions: S. cerevisiae deletion strains, growth OD

Measured: normalized growth

N#Cc1c(N)sc2c1CCCCC2
active: locus YEL061C, strain CIN8, stronger effect = lower value 0.903 | locus YHR030C, strain SLT2, stronger effect = lower value 0.616 | locus YKL190W, strain CNB1, stronger effect = lower value 0.927 | locus YLR085C, strain ARP6, stronger effect = lower value 0.714 | locus YMR307W, strain GAS1, stronger effect = lower value 0.662 | locus YPL241C, strain CIN2, stronger effect = lower value 0.846 | locus YPR135W, strain CTF4, stronger effect = lower value 0.498
inactive: locus YAL013W, strain DEP1, stronger effect = lower value 0.959 | locus YBR229C, strain ROT2, stronger effect = lower value 0.951 | locus YCL061C, strain MRC1, stronger effect = lower value 0.945 | locus YDL101C, strain DUN1, stronger effect = lower value 0.971 | locus YDR150W, strain NUM1, stronger effect = lower value 1.02 | locus YGR078C, strain PAC10, stronger effect = lower value 0.961 | locus YHR087W, strain rtc3, stronger effect = lower value 0.975 | locus YJL187C, strain SWE1, stronger effect = lower value 0.963 | locus YJR043C, strain POL32, stronger effect = lower value 0.992 | locus YJR075W, strain HOC1, stronger effect = lower value 0.945 | locus YLR039C, strain RIC1, stronger effect = lower value 0.96 | locus YLR058C, strain SHM2 (second series), stronger effect = lower value 0.956 | locus YLR262C, strain YPT6, stronger effect = lower value 0.955 | locus YML094W, strain GIM5, stronger effect = lower value 0.878 | locus YMR219W, strain ESC1, stronger effect = lower value 0.95 | locus YMR263W, strain SAP30, stronger effect = lower value 0.984 | locus YNL153C, strain GIM3, stronger effect = lower value 0.953 | locus YNL298W, strain CLA4 (second series), stronger effect = lower value 0.944 | locus YNL322C, strain KRE1, stronger effect = lower value 0.964 | locus YNR030W, strain Alg12, stronger effect = lower value 0.895 | locus YPL055C, strain LGE1, stronger effect = lower value 0.97
